Compounds without any hit were thinned out: in the full panel of roughly 83,000, 20% have a hit.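 Note: values are percent growth. 100 is the growth of untreated cells, values between 100 and 0 indicate rising inhibition; between -100 and 0 indicates cell death.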 Values without a mark were called inactive. Activity calls are given as the source filed them. How the source made its calls: active means growth percent below 10; inactive means the rest.

The experiment concerns MDA-MB-468 breast. Briefly: NCI-60 one-dose screen, 48 h (100 = growth as untreated, 0 = no growth, -100 = all killed). Conditions: 10 µM unless noted.
In the case of `Nc1cc(C(=O)O)cc(C(=O)O)c1`, the growth was 112%.

Turning to `COc1cc(/C=C/C(=O)c2ccc(-n3cc(CN4CCN(c5cc6c(cc5F)c(=O)c(C(=O)O)cn6C5CC5)CC4)nn3)cc2)cc(OC)c1OC`, the growth is 72.5%.

With `CCOC(=O)C1(N)CCCCC1`, the growth is 105%.

For `C/C(=C(/c1ccc(O)cc1)c1ccc(Cl)cc1)c1ccccc1`, the growth was -71.9% (active).

Take `O=[N+]([O-])c1ccc(-c2ncc(-c3ccc(Br)cc3)o2)cc1`: the growth is 102%.

Take `Cn1c(=O)c2[nH]c(CC(=O)O)nc2n(C)c1=O`: the growth is 107%.

As for `O=c1[nH]ncc(Br)c1Br`, the growth is -15.7% (active).

`O=S(=O)(OCCOS(=O)(=O)c1ccccc1)c1ccccc1`: the growth is 95%.

With `CCc1cc2c(cc1N1CCC(N3CCOCC3)CC1)C(C)(C)c1[nH]c3cc(C#N)ccc3c1C2=O`, the growth was -38.2% (active).

In the case of `CNC(=O)c1c(NC(=O)c2ccc(F)cc2F)sc2c1CCC(=O)C2`, the growth is -15.5% (active).

For the compound `Nc1ccc2c(c1)Cc1cc(N)c(N)cc1-2`, the growth is 76.6%.

On to `COc1ccc2nc(NCCCNCCO)c3sc4ccc(F)cc4c(=O)c3c2c1`, for which the growth was -31.6% (active).

As for `Cc1ccccc1/C=C1\CN(C(=O)OC(C)(C)C)C/C(=C\c2ccccc2C)C1=O`, the growth is 36.7%.

For the compound `Nc1c(Br)cc2c(c1Br)Cc1cc(Cl)ccc1-2`, the growth was -5.33% (active).

Take `CC1=C(/C=C/C(C)=C/C=C/C(C)=C/C(=O)Nc2ccc(O)cc2)C(C)(C)CCC1`: the growth was 30.1%.

Turning to `CCOc1cc(F)c([N+](=O)[O-])cc1[N+](=O)[O-]`, the growth was -35.2% (active).

The values are drawn from PubChem BioAssay (NCI).
